In the library only some 10% were active in any assay of this set; here they are far more common.
GLA spleen mod = inhibits or activates alpha-galactosidase in human spleen homogenate. Potency, µM (titrated, usually from 80 µM), hits mostly inhibitors. actives 0.008% (n = 240,000). human spleen homogenate, 4MU-alpha-Gal fluorescence, 40 min
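qHTS titration in buffer at pH 5.0. Alpha-galactosidase activity in spleen homogenate was measured via 4-methylumbelliferone release from 1 mM fluorogenic substrate after 40 min at 37C and a pH 10 stop. AC50 came from Hill fits of control-normalized data.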
PNC inhibitor = blocks assembly of the perinucleolar compartment. actives 3.1% (n = 140,000). activity change (PNC), negative = inhibition, % at 10 µM. PC3M PTB-GFP, PNC prevalence imaging, 16 h; stronger effect = lower value. AID 2417;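 active = readout at or below -70, meaning at least 70% loss of cells showing the perinucleolar compartment, a nuclear body marking cancer cells; inconclusive = readout between -30 and a set limit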
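Read-out is percentage of cells bearing a perinucleolar compartment, from automated 20x imaging of fixed, Hoechst-stained PC3M PTB-GFP cells. Cells were seeded 4 h, then exposed 16 h to compound (23 nl of library stock) in duplicate plates.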
GLA inh pH 4.5 = alpha-galactosidase A (human) inhibition, pH 4.5 | P06280 | 230,000 tested, under 10 active | purified enzyme, 4-MU-alpha-Gal fluorescence, pH 4.5 | activity change, negative = inhibition, % at 105 µM
HPGD block = blocks human HPGD enzyme activity | purified HPGD, NADH fluorescence kinetic, PGE2 substrate | Potency, µM, hits mostly inhibitors | P15428 | AID 894 | actives 4.3% (n = 150,000); active = well fitted inhibition curve with a large enough effect, not every such curve was filed as active; inconclusive = small, poorly fitted or top-dose-only effect, or another doubt; inactive = no such curve, though single readings can be large or run the other way
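20 nM HPGD preincubated 15 min at room temperature with compound in 50 mM Tris-HCl pH 8, 0.01% Tween 20. Started with 1 mM NAD+ and 30 uM prostaglandin E2; NADH fluorescence (360/450 nm) read 5 times over 30-s intervals, last minus first.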
12-hLO inh = inhibitors of human 12-lipoxygenase (ALOX12) | P18054 | purified 12-hLO, xylenol orange hydroperoxide absorbance | Potency, µM (doses to about 57.1 µM), most hits filed as inhibitors | actives 0.12% (n = 150,000) | AID 1452; note: nearly all actives have a fitted effect of over 55% in size
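Hydroperoxide output read as Fe(III)-xylenol orange absorbance, 573-to-405 nm ratio, after 30 min reaction with 40 uM arachidonic acid. Enzyme: 150 nM purified human 12hLO, 15 min compound preincubation; 25 mM Hepes pH 7.0, room temperature.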
ALDH1A1 block = ALDH1A1 (human) enzyme inhibition; P00352; Purified ALDH1A1, NADH fluorescence, propionaldehyde substrate; Potency, µM (doses to about 75.3 µM), actives largely listed as inhibitors; actives 7.3% (n = 220,000); active = well fitted inhibition curve with a large enough effect, not every such curve was filed as active; inconclusive = small, poorly fitted or top-dose-only effect, or another doubt; inactive = no such curve, though single readings can be large or run the other way
Target sequence (P00352 whole entry, looked up): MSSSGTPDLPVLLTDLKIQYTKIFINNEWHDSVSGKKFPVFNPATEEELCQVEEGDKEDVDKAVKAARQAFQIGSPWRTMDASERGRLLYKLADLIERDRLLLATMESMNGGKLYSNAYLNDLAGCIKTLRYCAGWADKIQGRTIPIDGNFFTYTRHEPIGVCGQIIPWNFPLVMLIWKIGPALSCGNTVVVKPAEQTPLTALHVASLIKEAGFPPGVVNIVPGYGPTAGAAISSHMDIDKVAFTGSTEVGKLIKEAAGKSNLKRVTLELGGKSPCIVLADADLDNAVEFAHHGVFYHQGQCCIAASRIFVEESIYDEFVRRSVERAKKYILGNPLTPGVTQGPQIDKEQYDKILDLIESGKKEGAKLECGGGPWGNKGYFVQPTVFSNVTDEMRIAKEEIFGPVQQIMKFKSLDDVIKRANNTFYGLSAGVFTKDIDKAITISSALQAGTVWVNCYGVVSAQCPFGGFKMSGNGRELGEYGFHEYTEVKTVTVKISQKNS
Numbers stand for hits; 0 = inactive; ? = inconclusive; - = no result given; [ ] = remark or other dose. Unless noted, calls come from the whole dose curve; as a rule, active = well fitted curve in the direction sought with a large enough effect; inconclusive = small, poorly fitted or top-dose-only effect, or another doubt; inactive = no such curve, though single readings can be large; an effect the other way counts as inactive or inconclusive.

SMILES	GLA spleen mod	PNC inhibitor	GLA inh pH 4.5	HPGD block	12-hLO inh	ALDH1A1 block
CCCCC(=O)N1C/C=C\C(c2ccc(OC)cc2)N(Cc2ccc(F)cc2)C(=O)C1C (configuration not stated)	0	-	-	-	-	-
CC(C)(C)Cc1nnc(NS(=O)(=O)c2ccccc2)s1	0	-	0	-	-	?
C[C@H](NC(c1cccc2nc(O)c(O)nc12)P(=O)(O)O)c1ccc(Br)cc1 (some centres not stated)	0	-	-	-	-	-
COc1ccc(N2C(=O)CCC(C(=O)N3CCCCC3)C2c2ccc(OC)c(OC)c2)cc1 (configuration not stated)	0	0	0	0	0	0
Cc1cc(C(=O)N[C@H](c2ccccc2)[C@@]2(C)C[C@@H]2[C@@H](C)C(=O)Nc2ccc3ccccc3c2)no1	0	0	0	0	0	13µM
S=C(c1ccc(-c2cc(Cl)ccc2Cl)o1)N1CCOCC1	0	0	0	28µM	?	22µM
O=C(CCc1ccccc1)NCCSc1ccccc1	0	-	0	-	-	0
Cn1nc(C(=O)NC2CCCCCC2)ccc1=O	0	0	0	0	0	?
CCOC(=O)/C(C#N)=C/c1ccc(OC(=O)c2ccccn2)cc1	0	0	0	0	0	8.9µM
CCCCNC(=O)c1ccccc1C(=O)NCCCC	0	?	0	0	0	0
CNC(=O)[C@H](C)[C@H]1C[C@]1(C)[C@H](NC(=O)OCc1ccccc1)c1ccccc1	0	-	0	0	0	7.9µM
N#Cc1c(Cl)nsc1NN	0	-	?	-	-	22µM
Cc1csc(NC(=O)CSc2ccc3nnc(CCNS(=O)(=O)c4ccccc4)n3n2)n1	0	0	0	0	0	0
CC(=O)O[C@@]1(C(C)=O)CCC2C3C=C(C)C4=CC(=O)CCC4(C)C3CCC21C (some centres not stated)	0	-	0	0	0	0
CCC(=O)Nc1cccc(-c2cc3ccccc3oc2=O)c1	0	-	0	-	-	0
COc1ccc(C(=O)NNC(=O)C(C)NC(=O)c2ccccc2NC(=O)c2ccco2)cc1 (configuration not stated)	0	-93	0	0	0	0
CCC(/C=C1\Sc2ccc(OC)cc2N1CC)=C\c1sc2ccc(OC)cc2[n+]1CCCS(=O)(=O)[O-]	0	-	0[21.1 µM]	-	-	1.3µM
CC1=NN(c2ccccc2)C(=O)C1N=Nc1ccccc1 (configuration not stated)	0	0	0	0	0	0
C=CCn1c(SCc2ccc(C(=O)Nc3ccccc3)cc2)nnc1-c1ccccc1	0	0	0	?	0	0
O=C(O)[C@H]1CCCN(CCC=C(c2ccccc2)c2ccccc2)C1	0	-	0	0	0	0
C=C(C)COc1ccc(-c2n[nH]c(C)c2-c2ccc(OC)c(OC)c2)c(O)c1	0	-	0	-	-	-
CCOC(=O)C1CCN(C(=O)C2c3ccccc3C(=O)N(C)C2c2ccc(OC)cc2)CC1 (configuration not stated)	0	0	0	0	0	2.8µM
COc1cccc2cc(C(=O)NC(C)C3CCCO3)c(=O)oc12 (configuration not stated)	0	-86.6	0	0	0	?
O=C(c1cccs1)N1CCN(Cc2ccccn2)CC1	0	-	0	-	-	15µM
CCCC(C)c1nnc(NC(=O)CN2C(=O)c3ccccc3C2=O)s1 (configuration not stated)	0	-	0	-	-	28.2µM
SMILES	GLA spleen mod	PNC inhibitor	GLA inh pH 4.5	HPGD block	12-hLO inh	ALDH1A1 block
CN(c1ccccc1)S(=O)(=O)c1cccc(C(=O)NNC(=O)c2ccccc2)c1	0	-	0	-	-	0
CN(C)c1ccc(/C=c2/sc3n(c2=O)NC2(c4ccccc4)N(C)C(=O)N(C)C2(c2ccccc2)N=3)cc1 (configuration not stated)	0	-84	0	0	0	0
Cc1ccc(NC(=O)c2ccccc2O)cc1	0	-100	0	0	0	0
O=C(COC(=O)C1CC2C=CC1C2)Nc1ccc2c(c1)OC(F)(F)O2 (configuration not stated)	0	-100	0	0	0	?
COC(=O)c1cc(OC)c(OC)cc1NC(=O)CSc1nnnn1Cc1ccccc1	0	0	0	?	0	13µM
COc1ccc(/C(N)=N/O)cc1O	0	0	0	0	0	0
